Gli-Sufu antag: blocks Gli-Sufu signaling in a luciferase reporter | Sufu-KO-LIGHT fibroblasts, Gli luciferase reporter luminescence | inhibition, % at 5 µM | hit rate 0.74% among 340,000 | AID 588413;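 active = inhibition above about 55%, limit read from the data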;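 note: 0% = DMSO-treated cells and 100% = wells with medium but no cells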
697 NFkB inh: inhibitors of the PMA/ionomycin-induced NF-kB reporter in 697 B cells | 697 B-cell NF-kB luciferase reporter, 16 h | inhibition, % at 4 µM | hit rate 0.33% among 330,000 | AID 435022; in the data active = inhibition above about 35%
Jurkat NFkB inh: lowers PMA/ionomycin-induced NF-kB signal in Jurkat cells; AID 435003; hit rate 0.53% among 330,000; PMA/ionomycin-induced NF-kB luciferase reporter, luminescence; inhibition, % at 4 µM; in the data active = inhibition above about 50%
SMARCA2 activ: increases SMARCA2 function in MMTV reporter cells. MG213 cells, MMTV-luciferase reporter, dexamethasone, overnight. hit rate 1% among 370,000. activation, % at 9.1 µM; in the data active = activation above about 7.8%;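 note: 0% = vehicle wells and 100% = reference activator wells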
esBAF inh: blocks esBAF chromatin remodeling in mouse ES cells; Bmi1-luciferase knock-in reporter, 24 h; 100% = twice the neutral-well signal; reporter increase, % at 12.5 µM; hit rate 2% among 350,000; in the data active = activation above about 40%;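 note: 0% = median of the plate's neutral control wells and 100% = double that signal; a rise in the Bmi1 reporter signal indicates esBAF inhibition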
SMARCA2 conf: confirmation of SMARCA2 (BRM) function activators. shares compounds with SMARCA2 activ. MG213 cells, MMTV-luciferase with dexamethasone, luminescence, overnight; MG213 cells expressing E1A, Rb sequestered; DMSO wells 0%, reference activator 100%. activation, % at 9.1 µM. hit rate 30% among 3,500. AID 652260;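 active = activation above its plate's cutoff, the mean activation of tested wells plus 3 SD, cut at about 7.9% in these data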
VP16 Luc act: counter-screen for SMARCA2 activators: GAL4-VP16 luciferase reporter activation; shares compounds with SMARCA2 activ; HEK293 GAL4-VP16 pG5luc reporter, luciferase luminescence; scaled: DMSO wells 0%, SAHA wells 100%; activation, % at 9.1 µM; hit rate 41% among 3,500;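 active = activation above the solvent-only control well mean plus 3 SD, averaged across control plates, cut at about 5.2% in these data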
Active calls of the source: *; ? = inconclusive; · = no result given. In the library only some 3.3% were active in any assay of this set; here they are far more common.

SMILES | Gli-Sufu antag | 697 NFkB inh | Jurkat NFkB inh | SMARCA2 activ | esBAF inh | SMARCA2 conf | VP16 Luc act
CNC(=O)NC(=S)NC(=O)c1ccc(OC)cc1 | -12 | -2 | -13 | 10* | 27 | 0 | 2
C=CCNc1nc(NCc2ccc(N(C)C)cc2)c2sc(-c3ccccc3)cc2n1 | · | · | · | 10* | ? | 11* | 11*
O=C1c2cccc3cccc(c23)C(=O)N1c1cccnc1 | -1 | -19 | -3 | 8.5* | 1 | -1 | 1
CCOC(=O)CSc1ncc(OC)c(=O)[nH]1 | 5 | 2 | 3 | 1 | -4 | · | ·
C[C@H](CO)N1C[C@H](C)[C@@H](CN(C)Cc2ccc(C(F)(F)F)cc2)Oc2c(NS(=O)(=O)c3ccc(F)cc3)cccc2C1=O | · | · | · | · | -9 | · | ·
CO[C@@H]1CN(C)C(=O)c2cc(NS(C)(=O)=O)ccc2OC[C@@H](C)N(Cc2cncnc2)C[C@@H]1C | · | · | · | · | 8 | · | ·
C[C@@H]1CN([C@@H](C)CO)S(=O)(=O)c2ccc(C#CC3CCCC3)cc2O[C@H]1CN(C)C(=O)C1CC1 | · | · | · | · | 1 | · | ·
Cc1c(C(=O)N2CCCC2)c(S(=O)(=O)Nc2ccccc2)c(C)n1C | 0 | 8 | -5 | 14* | -2 | -1 | 3
COCCCNC(=O)c1ccc2nc(Cc3ccc(OC)cc3)oc2c1 | -8 | -76 | -62 | 11* | 71* | 5 | 9.3*
Cc1nnc(SCc2nnc(-c3cccs3)o2)n1Cc1ccccc1 | -4 | -19 | -1 | -2 | · | · | ·
O=C(C[C@@H]1CC[C@H]2[C@@H](COC[C@@H](O)CN2C(=O)C2CC2)O1)NCc1ccccc1Cl | · | · | · | · | 1 | · | ·
C[C@H](CO)N1C[C@H](C)[C@H](CN(C)S(=O)(=O)c2ccc(Cl)cc2)Oc2ccc(NC(=O)CCCN(C)C)cc2C1=O | · | · | · | · | 2 | · | ·
C[C@@H]1CCCCO[C@@H](CN(C)Cc2ccccc2)[C@@H](C)CN([C@@H](C)CO)C(=O)c2cc(NC(=O)CCC(F)(F)F)ccc2O1 | · | · | · | · | 3 | · | ·
O=C(c1cccc(NC2=NC3CS(=O)(=O)CC3S2)c1)N1CCN(c2ccc(F)cc2)CC1 (configuration not stated) | -1 | 11 | 9 | 8.2* | -4 | 5 | 0
O=C(Cn1cc(SCc2cccc(Cl)c2)c2ccccc21)N1CCOCC1 | -52 | -35 | 7 | 18* | 62* | 3 | 5.4*
CO[C@H](CN(C)Cc1nccs1)[C@H](C)CN([C@H](C)CO)S(=O)(=O)c1ccc(C)cc1 | · | · | · | · | -4 | · | ·
O=[N+]([O-])c1cccc(-c2noc(-c3cccs3)n2)c1 | -3 | -120 | -117 | 11* | · | 5 | 4
CCOC(=O)Cc1csc(NC(=O)Cc2ccccc2)n1 | 12 | -2 | -6 | -3 | · | · | ·
COc1ccc(NS(=O)(=O)c2ccc(NC(=S)NC(=O)c3cccc(F)c3)cc2)nn1 | 4 | -11 | 2 | 8.2* | · | 0 | 0
COc1ccccc1N1CCN(CC(=O)c2c(C)[nH]c3ccccc23)CC1 | -6 | 16 | 16 | -5 | 0 | · | ·
CCOc1ccc(S(=O)(=O)N2CCC(C(=O)NCc3ccccc3CN3CCCC3)CC2)cc1 | 1 | 10 | -1 | 12* | -3 | -2 | 1
CSc1ccccc1C(=O)NCCSc1ccccc1 | -17 | 11 | -11 | 2 | 24 | · | ·
O=Nc1c2cc(-c3ccccc3)[nH]nc-2c2ccccc12 | -62 | · | · | 8.5* | -41 | 9.8* | 5.5*
O=C(C[C@H]1C=C[C@@H](NC(=O)c2ccccc2)[C@H](CO)O1)NCc1ccncn1 | · | · | · | · | -2 | · | ·
Cc1noc(C)c1NC(=O)N(C)C[C@@H]1Oc2ccc(NC(=O)Nc3ccccc3)cc2CC(=O)N([C@H](C)CO)C[C@@H]1C | · | · | · | · | 0 | · | ·
CCOC(=O)C1=C(C)N=c2s/c(=C3\C(=O)Nc4ccccc43)c(=O)n2C1c1ccc2c(c1)OCO2 (configuration not stated) | -1 | -2 | 4 | 11* | -9 | -2 | 0
C/C(=C\c1ccccc1)C(=O)Nc1cc(C)on1 | -36 | -20 | -12 | 9.9* | 56* | 5 | 6.9*
Cc1ccc(S(=O)(=O)Nc2ccc3c(c2)CC(=O)N([C@@H](C)CO)C[C@@H](C)[C@H](CN(C)S(=O)(=O)c2ccc(Cl)cc2)O3)cc1 | · | · | · | · | 6 | · | ·

Assay outcomes as filed in PubChem BioAssay.
